Potency and affinity values are given separately. Values without a mark were called inactive. Activity calls are given as the source filed them.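 The calls were made as follows: active = every repeat run showing a signal drop whose fitted half-maximal concentration is at most twice the top tested concentration; inconclusive = repeat runs disagree, or flat partial drop, or poor fit; inactive = the rest.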
Assay: general mammalian cell viability loss – activator set, cherry-pick, cytotoxicity control for miR-122 modulator project, dose response (AID 720690);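 also: 0% = neutral control wells and -100% = MG132 cytotoxic control wells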
Conditions: HEK293T viability, CellTiter-Glo luminescence, 48 h; series mostly up to 26 µM; activity change, negative = cytotoxicity: at the top concentration

Compound	activity change, negative = cytotoxicity	outcome
CN1C(=O)c2cc(NC(=O)c3cccs3)ccc2OC[C@@H]2O[C@H](CC(=O)NCCN3CCCCC3)CC[C@H]21	-6.08%	–
CN1C(=O)c2cc(NC(=O)c3cccc(F)c3)ccc2OC[C@H]2O[C@H](CC(=O)NC3CCC3)CC[C@H]21	-6.32%	–
COc1cccc(-c2nn(-c3ccccc3)cc2CO)c1	-5.48%	–
CCCNC(=O)C[C@@H]1CC[C@@H]2[C@H](COc3ccc(NS(=O)(=O)c4ccccc4C)cc3C(=O)N2C)O1	-12.3%	–
CC(=O)N(C)C[C@@H]1[C@@H](c2ccc(-c3cccc(C#N)c3)cc2)[C@H](CO)N1C(C)=O	-9.1%	–
Cc1cc(C)cc(Oc2ccc(NC(=O)C3CC=CCC3C(=O)O)cc2)c1 (centres undefined)	-6.22%	–
COCC(=O)N1C[C@H]2[C@@H](c3ccccc31)[C@H](CO)N2C(=O)Nc1ccccc1Cl	-7.62%	–
CCNC(=O)C[C@@H]1CC[C@H]2[C@H](COc3ccc(NC(=O)c4cccc(C(F)(F)F)c4)cc3C(=O)N2C)O1	-6.43% [at 23.5 µM]	–
O=C(c1cccc(F)c1)N1C[C@@H]2[C@H](c3ccccc31)[C@H](CO)N2C(=O)Cc1ccccc1	-12.1%	–
CCC(=O)N1[C@@H](CO)[C@H](c2ccccc2)[C@@H]1CN(C(C)C)S(C)(=O)=O	0.504%	–
Cc1ccccc1-c1nc(CN2CCCC(C(=O)NCCCN3CCOCC3)C2)c(C)o1 (centres undefined)	-1.79%	–
CCNC(=O)Nc1ccc2c(c1)C(=O)N(C)[C@@H]1CC[C@H](CC(=O)NCC3CC3)O[C@@H]1CO2	4.16%	–
COc1cccc(NC(=O)Nc2ccc3c(c2)C(=O)N(C)[C@@H]2CC[C@H](CC(=O)O)O[C@H]2CO3)c1	2.43%	–
C[C@H](CO)N1C[C@H](C)[C@H](CN(C)C(=O)NC2CCCCC2)Oc2ncc(-c3cccc(C(F)(F)F)c3)cc2C1=O	-2.88% [at 23.5 µM]	–
CCCC(=O)Nc1ccc2c(c1)C(=O)N(C)[C@@H]1CC[C@H](CC(=O)Nc3cn(C)nc3C)O[C@@H]1CO2	9.32% [at 23.5 µM]	–
COCC(=O)NC[C@H]1[C@@H](c2ccc(C3=CCCC3)cc2)[C@H](CO)N1C(=O)C1CC1	-9.54%	–
CCOC(=O)c1ccc(NC(=O)c2ccc(CN3CCOCC3)cc2)cc1	-13.2%	–
C[C@@H]1CN([C@@H](C)CO)S(=O)(=O)c2ccc(C3=CCCCC3)cc2O[C@@H]1CN(C)C(=O)Cc1ccncc1	-7.64%	–
O=C(NC[C@@H]1[C@@H](c2ccccc2)[C@H](CO)N1C(=O)C1CCC1)NC1CCCC1	-1.54% [at 23.5 µM]	–
O=C(c1ccc(CNc2c(NC3CCCCC3)c(=O)c2=O)cc1)N1CCc2ccccc21	6.16%	–

Compound	activity change, negative = cytotoxicity	outcome
CNC(=O)C[C@@H]1CC[C@H]2[C@@H](COc3ccc(NC(=O)C(C)C)cc3C(=O)N2C)O1	-2.67%	–
C[C@H](CO)N1C[C@H](C)[C@@H](CN(C)C(=O)C2CCOCC2)Oc2cc(C#Cc3ccncc3)ccc2S1(=O)=O	-19.7%	–
Cc1cccc(NC(=O)Nc2ccc3c(c2)C(=O)N(C)[C@@H]2CC[C@H](CC(=O)NCc4ccccc4Cl)O[C@H]2CO3)c1	-6.91%	–
CN(C)C(=O)c1ccc(-c2ccc([C@H]3[C@@H](CO)N4CCCCN(C(=O)C5CCCC5)C[C@@H]34)cc2)cc1	-8.32%	–
CCCNC(=O)Nc1ccc2c(c1)C(=O)N(C)[C@@H]1CC[C@@H](CC(=O)NCC3CCCCC3)O[C@H]1CO2	-5.32%	–
CNC(=O)C[C@@H]1CC[C@@H]2[C@@H](COc3ccc(NC(=O)c4ccccc4OC)cc3C(=O)N2C)O1	-6.77% [at 23.5 µM]	–
COCC(=O)N(C)C[C@@H]1[C@@H](c2ccccc2)[C@H](CO)N1C(=O)Cc1ccncc1	-2.97% [at 23.5 µM]	–
COCC(=O)Nc1ccc2c(c1)C(=O)N(C)[C@@H]1CC[C@@H](CC(=O)OC)O[C@@H]1CO2	4.36%	–
c1cnc(N2CCN(Cc3c[nH]c4ccccc34)CC2)nc1	11.4%	–
C[C@@H]1CN([C@H](C)CO)S(=O)(=O)c2ccc(C#CC3CC3)cc2O[C@@H]1CN(C)C(=O)c1cccc(F)c1	-31.4%	–
CN1C(=O)c2cc(NC(=O)c3cccc(F)c3)ccc2OC[C@@H]2O[C@H](CC(=O)NC3CCC3)CC[C@@H]21	–	inactive
CCCNC(=O)C[C@H]1CC[C@@H]2[C@@H](COc3ccc(NC(=O)c4ccc5c(c4)OCO5)cc3C(=O)N2C)O1	-16.7% [at 23.5 µM]	–
CN(C)CCCN(C(=O)CCc1ccccc1)c1nc2ccc(Br)cc2s1	-3.38%	–
Cc1ccc(-c2ccc3c(c2)O[C@H](CN(C)C(=O)CC2CC2)[C@H](C)CN([C@H](C)CO)S3(=O)=O)cc1	-25.1%	–
C[C@@H]1CN([C@@H](C)CO)S(=O)(=O)c2ccc(C3=CCCC3)cc2O[C@@H]1CN(C)C(=O)c1ccc(F)cc1	-11.3%	–
COc1ccc(C#Cc2ccc3c(c2)O[C@H](CN(C)C(=O)CN2CCOCC2)[C@H](C)CN([C@@H](C)CO)S3(=O)=O)cc1	-13%	–
C/C=C/c1ccc2c(c1)O[C@H](CN(C)C(=O)Nc1cccc(F)c1)[C@H](C)CN([C@@H](C)CO)S2(=O)=O	-11.1%	–
CCC(=O)N1[C@H](CO)[C@H](c2ccccc2)[C@H]1CN(C(C)C)S(C)(=O)=O	0.199%	–
COc1ccccc1CNc1nc(NCC2CC2)nc2ccsc12	-34.7%	–
